# From PubChem BioAssay (NCI)
# Compounds without any hit were thinned out: in the full panel of roughly 83,000, 20% have a hit.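 Method: cells in 96-well plates; compound added at one concentration; 48 h incubation; percent growth measured; values under 10 scored active.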 Unmarked numbers belong to inactive results. Active and inactive are the calls of the source.
# Tested on: HT29 colon
# Experiment: NCI-60 one-dose screen, 48 h (100 = growth as untreated, 0 = no growth, -100 = all killed)
# Conditions: 10 µM unless noted
# Method: Growth inhibition of the HT29 human tumor cell line is measured as a screen for anti-cancer activity. Cells are grown in 96 well plates and exposed to the test compound for 48 hours. Compounds are tested at a single concentration, which is 10^-5 M for most compounds. The reported endpoint is percent growth (GI% or GIPRCNT), where numbers from 0 - 100% represent growth inhibition, and numbers from -100% - 0 represent cell death. For example, a value of 40 represents 60% growth inhibition. A value of 0 means no net growth occurred over the course of the experiment. A value of -40 indicates 40% of cells at the beginning of the experiment died by the end of the experiment. A value of -100 means all cells are dead at the end of the experiment.
# NCI-60 Human Tumor Cell Lines Screen was performed using the standard one-dose NCI protocol, which is described in more detail at https://dtp.cancer.gov/discovery_development/nci-60/default.htm.
# Compounds with GIPRCNT values below 10 were considered active. Activity score was based on GIPRCNT using the following formula: […]
# Score is 0 for GIPRCNT values of 100 or above, 50 for GIPRCNT values of 0, and 100 for GIPRCNT values of -100.
row,SMILES,growth
1,NC(=O)N1N=C(c2ccc(Cl)cc2)CC1c1cn(-c2ccccc2)nc1-c1ccc(Cl)cc1 (stereo not given),51.1%
2,CNC(=O)c1cc(Oc2ccc(NC(=O)Nc3cc(C(C)(C)C)nn3-c3ccc4ncccc4c3)c(F)c2)ccn1,-45.3% (active)
3,O=C(O)c1ccc2c(c1)nc(Nc1cccc(Cl)c1)c1ccncc12,19.2%
4,COC(=O)[C@]12CC[C@@H](C)[C@H](C)[C@@H]1C1=CC[C@@H]3[C@@]4(C)C(C=O)=C[C@@](C)(COS(C)(=O)=O)C4=CC[C@@]3(C)[C@]1(C)CC2,-63.2% (active)
5,O=[N+]([O-])c1cc(Br)cc2c1[nH]c1ccc(Br)cc12,58.8%
6,CN(c1ncccc1CNc1nc(Nc2ccc3c(c2)CC(=O)N3)ncc1C(F)(F)F)S(C)(=O)=O,-28.4% (active)
7,COc1cnc2c(c1)C(=O)c1c-2n(CCCN2CCC(N)CC2)c(=O)c2cc([N+](=O)[O-])ccc12,36.5%
8,CC1CCC(n2cnc3c(Cl)ncnc32)O1 (stereo not given),110%
9,O=C(NOC[C@H](O)CO)c1ccc(F)c(F)c1Nc1ccc(I)cc1F,7.15% (active)
10,CS(=O)(=O)CCNCc1ccc(-c2ccc3ncnc(Nc4ccc(OCc5cccc(F)c5)c(Cl)c4)c3c2)o1,-59.1% (active)
11,Cc1cc(C(=O)NOCCO)c(Nc2ccc(I)cc2F)n(C)c1=O,7.17% (active)
12,CCN1/C(=C/C=C/c2n(-c3ccccc3)c3ccc(-c4nc5ccccc5s4)cc3[n+]2CC)N(c2ccccc2)c2ccc(-c3nc4ccccc4s3)cc21,10.8%
13,CNc1ncc2cc(-c3cc(NC(=O)NCCC(C)(C)C)c(F)cc3C)c(C)nc2n1,3.91% (active)
14,Nc1c(C(=O)c2ccccc2)sc2nc(-c3cccs3)cc(-c3cccs3)c12,11.2%
15,CO[C@H](C(=O)N[C@@H](CCCCNC(=O)OCc1ccccc1)C(=O)OC(C)(C)C)[C@@H]1Cc2cc3cc(OC4CC(OC5CC(O)C(O)C(C)O5)C(O)C(C)O4)c(C)c(O)c3c(O)c2C(=O)[C@H]1OC1CC(OC2CC(OC3CC(C)(O)C(O)C(C)O3)C(O)C(C)O2)C(O)C(C)O1 (stereo not given in full),2.05% (active)
16,Cc1cc(N(CCNc2ccnc3cc(Cl)ccc23)Cc2ccc3c(c2)OCO3)nc(N2CCCC2)n1,-10.2% (active)
17,CCCC(=O)OCC1OC(n2cnc3c(=S)nc(N)[nH]c32)C(OC(=O)CCC)C1OC(=O)CCC (stereo not given),30.2%
18,CC(C)[C@@H]1CC[C@@H]2[C@@H]1[C@H](OC(=O)/C=C/c1ccccc1)[C@]1(C(C)C)C[C@@H](OC(=O)CO)[C@@]2(C)O1,75%
19,c1cc(OCCN2CCCCC2)cc(-c2n[nH]c3ccc(-c4ncn[nH]4)cc23)c1,21%
20,CC(=O)OCCC/C(=C\c1ccc2ccccc2c1)[N+](=O)[O-],-29.8% (active)

row,SMILES,growth
1,Clc1nc(Cl)c2ncn(CC#CCn3cnc4c(Cl)nc(Cl)nc43)c2n1,-44.2% (active)
2,CCN1CCN(CCCN(C[C@H]2Cc3ccccc3CN2)[C@H]2CCCc3cccnc32)CC1,75.2%
3,CC(N)C(Cc1ccc(Cl)cc1)c1ccc(Cl)cc1 (stereo not given),-21.9% (active)
4,COc1ccc(C(=O)c2cc(OC)c(OC)c(OC)c2)cc1/C=C/C(=O)c1ccc(F)cc1,13.6%
5,CSC1=C(N)C(=O)c2[nH]cc(CO)c2C1=N,-9.17% (active)
6,Cc1ccc(-c2cc3c(SCC(=O)Nc4cc(C(F)(F)F)ccc4Cl)nccn3n2)cc1,-18.8% (active)
7,O=C1CC(c2ccc(Cl)cc2)c2ncn(-c3cccc(Cl)c3)c2N1 (stereo not given),28.8%
8,COC(=O)[C@H](C)NC(=O)[C@@H](OC)[C@@H]1Cc2cc3cc(OC4CC(OC5CC(O)C(O)C(C)O5)C(O)C(C)O4)c(C)c(O)c3c(O)c2C(=O)[C@H]1OC1CC(OC2CC(OC3CC(C)(O)C(O)C(C)O3)C(O)C(C)O2)C(O)C(C)O1 (stereo not given in full),3.99% (active)
9,CCN1CCN(c2cc(C)nc(N(CCCNc3ccnc4cc(Cl)ccc34)Cc3ccc4c(c3)OCO4)n2)CC1,-12.2% (active)
10,O=C(Cc1ccc(-c2ccc(OCCN3CCOCC3)cc2)cn1)NCc1ccccc1,4.32% (active)
11,CC12O[C@H](C[C@@H](OC(=O)CCC(=O)O)[C@H]1O)n1c3ccccc3c3c4c(c5c6ccccc6n2c5c31)C(=O)NC4=O,21.2%
12,CNC(=O)c1c(C)oc2cc(Oc3ncnc4cc(OC)c(OC)cc34)ccc12,98.4%
13,C=CC(=O)Nc1cccc(Nc2nc(Nc3ccc(N4CCN(C(C)=O)CC4)cc3OC)ncc2C(F)(F)F)c1,-7.05% (active)
14,N#CC1(C#N)C(c2cccs2)NC(c2cccs2)C1(C#N)C#N (stereo not given),103%
15,Cc1ccc(-n2nc(C(C)(C)C)cc2NC(=O)NCc2cc(F)ccc2Oc2ccc3c(cnn3CCO)c2)cc1,5.67% (active)
16,COc1ccc2c(CCc3ccc(Cl)cc3)c3[n+](cc2c1OC)CCc1cc2c(cc1-3)OCO2,43.1%
17,CC(C)(C)c1ccc(Cn2cc(CSc3nc4ccccc4s3)nn2)cc1,99.6%
18,COC[C@@H](C)n1c(C2CCOCC2)nc2c1C1C=C(OC)C(c3c(C)noc3C)=CC1N=C2 (stereo not given in full),17.4%
19,Cc1ccc(Nc2nccc(N(C)c3ccc4c(C)n(C)nc4c3)n2)cc1S(N)(=O)=O,3.61% (active)
20,CCc1cc2c(cc1N1CCC(N3CCOCC3)CC1)C(C)(C)c1[nH]c3cc(C#N)ccc3c1C2=O,-58% (active)
